{"source": "PubChem BioAssay AID1445", "about": "(SRMLSC, 2008)", "note": "Screen size: about 220,000 compounds; about 910 (0.41%) were called active.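 Rule for the calls: active = primary inhibition above the hit cutoff, then over 50% inhibition at one or more dose response concentrations (cut at about 23% in these data, passing the limit was not always enough); inconclusive = conflicting primary data, or primary hits not chosen for dose response; inactive = low primary inhibition, or under 50% at every dose.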 This excerpt belongs to a sample that is enriched for actives. Entries with a potency or affinity are not part of this list.", "data": [{"target": "Aminopeptidase N (Plasmodium falciparum (isolate 3D7)) (UniProt O96935)", "sequence (O96935 whole entry, looked up)": "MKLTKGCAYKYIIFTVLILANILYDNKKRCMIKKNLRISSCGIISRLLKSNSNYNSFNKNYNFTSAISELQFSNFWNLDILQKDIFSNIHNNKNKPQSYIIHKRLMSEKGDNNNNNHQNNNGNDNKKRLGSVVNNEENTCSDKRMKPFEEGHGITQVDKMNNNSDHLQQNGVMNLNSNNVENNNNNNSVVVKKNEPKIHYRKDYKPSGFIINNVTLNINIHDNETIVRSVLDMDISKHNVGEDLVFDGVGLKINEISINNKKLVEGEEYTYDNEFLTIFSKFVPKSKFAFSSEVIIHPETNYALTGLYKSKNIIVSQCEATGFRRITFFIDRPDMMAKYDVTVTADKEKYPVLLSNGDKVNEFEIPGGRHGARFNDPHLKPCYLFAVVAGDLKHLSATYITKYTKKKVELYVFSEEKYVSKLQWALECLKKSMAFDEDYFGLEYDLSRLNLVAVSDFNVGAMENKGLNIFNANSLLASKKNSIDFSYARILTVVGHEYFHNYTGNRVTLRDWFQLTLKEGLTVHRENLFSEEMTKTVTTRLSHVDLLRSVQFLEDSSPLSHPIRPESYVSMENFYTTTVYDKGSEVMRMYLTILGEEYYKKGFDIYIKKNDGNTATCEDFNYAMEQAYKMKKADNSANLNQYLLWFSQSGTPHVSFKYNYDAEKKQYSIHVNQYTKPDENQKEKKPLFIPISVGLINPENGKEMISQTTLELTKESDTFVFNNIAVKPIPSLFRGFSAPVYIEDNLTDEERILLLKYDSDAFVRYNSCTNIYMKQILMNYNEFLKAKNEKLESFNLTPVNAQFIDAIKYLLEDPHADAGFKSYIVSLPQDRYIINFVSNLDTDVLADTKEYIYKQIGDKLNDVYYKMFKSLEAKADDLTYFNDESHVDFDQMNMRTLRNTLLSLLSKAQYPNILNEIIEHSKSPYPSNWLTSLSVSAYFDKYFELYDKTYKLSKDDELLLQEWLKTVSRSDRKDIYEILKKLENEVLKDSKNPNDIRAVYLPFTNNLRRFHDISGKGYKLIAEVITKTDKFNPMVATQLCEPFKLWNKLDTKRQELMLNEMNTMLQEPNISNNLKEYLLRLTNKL", "experiment": "P. falciparum M1AAP inhibitors, biochemical, fluorogenic H-Leu-NHMec substrate, 1536-well (AID 1445);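 note: plate controls were DMSO full reaction for no effect and no enzyme background for full effect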", "conditions": "recombinant M1AAP, H-Leu-NHMec fluorogenic kinetic assay; at 30 µM, stronger effect = higher value unless noted", "values": [{"compound": "O=C(O)c1ccc(-c2ccc(/C=C3\\NC(=O)N(Cc4ccc(Cl)cc4)C3=O)o2)cc1", "inhibition": "6.4% (inactive)"}, {"compound": "O=C(N/N=C/c1ccccc1Cl)c1[nH]c2ccc(Br)cc2c1-c1ccccc1", "inhibition": "-5.79% (inactive)"}, {"compound": "COC(=O)[C@@H]1CC[C@H](C)[C@@H](c2ccc(C)cc2)N1C(=O)c1ccc(/C=N/OC[C@@H](O)[C@H]2O[C@@H]3OC(C)(C)O[C@@H]3[C@H]2O)cc1", "inhibition": "7.48% (inactive)"}, {"compound": "Oc1ccc(N=Nc2n[nH]c(-c3ccc(Cl)cc3)n2)cc1", "inhibition": "26.6% (active)"}, {"compound": "COc1ccc(-c2[nH]c(-c3cccc(OC)c3)nc2SCC(=O)NCc2ccco2)cc1", "inhibition": "25.2% (active)"}, {"compound": "CC(=O)N1CCN(C(C)=O)C1c1ccccc1", "inhibition": "4.82% (inactive)"}, {"compound": "O=[N+]([O-])c1ccccc1/C=N/N1CCN(c2ccc(Cl)cc2)CC1", "inhibition": "1.05% (inactive)"}, {"compound": "O=C(NCc1ccncc1)C1CCN(S(=O)(=O)Cc2ccccc2)CC1", "inhibition": "22.4% (inactive)"}, {"compound": "Cc1ccc(-c2csc3ncnc(NS(=O)(=O)c4ccc(Cl)cc4)c23)cc1", "inhibition": "-5.44% (inactive)"}, {"compound": "O=C(COc1ccccc1)NNC(=O)COc1ccc([N+](=O)[O-])cc1", "inhibition": "0.69% (inactive)"}, {"compound": "CCc1nnc(NS(=O)(=O)c2ccc(NC(=S)NC(=O)c3ccncc3)cc2)s1", "inhibition": "4.45% (inactive)"}, {"compound": "N#CC1=C(N)OC2=C(C(=O)CCC2)[C@]12C(=O)N(CC(N)=O)c1ccccc12", "inhibition": "9.16% (inactive)"}, {"compound": "CN(C)Cc1c(O)ccc2c(-c3ccccc3)cc(=O)oc12", "inhibition": "7.13% (inactive)"}, {"compound": "CCC(=O)NC(=S)NNC(=O)COc1ccc(Br)cc1", "inhibition": "-1.75% (inactive)"}, {"compound": "O=C(O)CSc1cc(C(=O)c2ccccc2O)cn2c(=O)c3c(-c4ccccc4)csc3nc12", "inhibition": "17.9% (inactive)"}, {"compound": "C=CCOC(=O)C1=C[C@@H](c2coc3ccccc3c2=O)C[C@@H](OCc2ccc(CO)cc2)O1", "inhibition": "6.22% (inactive)"}, {"compound": "CCCCn1c(NC(=O)c2ccccc2)c(C#N)c2nc3ccccc3nc21", "inhibition": "2.47% (inactive)"}, {"compound": "CC(C)S(=O)(=O)C1=NSC2=NC(=O)/C(=C\\c3ccc(-c4cccc(C(=O)O)c4)o3)C(=N)N21", "inhibition": "17.7% (inactive)"}, {"compound": "O=C(NNC(=O)c1ccccc1O)c1ccco1", "inhibition": "5.04% (inactive)"}, {"compound": "COc1ccc(-c2cn(-c3cccc(C)c3)c(=O)[nH]2)cc1OC", "inhibition": "0.73% (inactive)"}, {"compound": "CCC(CC)C(=O)OCC(=O)Nc1ccc(S(=O)(=O)N2CCOCC2)cc1OC", "inhibition": "-0.13% (inactive)"}, {"compound": "COc1ccc(NC(=O)C2C(=O)N(C)C3(C)CC2c2ccccc2O3)cc1", "note": "(stereo unspecified)", "inhibition": "9.89% (inactive)"}, {"compound": "COc1ccc(C2CC(=O)NC3=C2C(=O)CCC3)cc1Cl", "note": "(stereo unspecified)", "inhibition": "-1.4% (inactive)"}, {"compound": "Fc1ccc(NC(=S)NC23CN4CN(CN(C4)C2)C3)cc1", "inhibition": "6.25% (inactive)"}, {"compound": "COC(=O)c1ccc(OC(=O)CCN2c3ccccc3Sc3ccccc32)cc1", "inhibition": "-4.42% (inactive)"}, {"compound": "O=C(CCNC(=O)c1ccccc1Cl)Nc1ccc(S(=O)(=O)Nc2ncccn2)cc1", "inhibition": "-2.53% (inactive)"}, {"compound": "O=[n+]1c2c(n([O-])c3ccccc31)CCCC2", "inhibition": "2.78% (inactive)"}, {"compound": "COc1cc(C2c3c(-c4ccccc4O)n[nH]c3C(=O)N2Cc2ccco2)cc(OC)c1OC", "note": "(stereo unspecified)", "inhibition": "3.24% (inactive)"}, {"compound": "CCOc1cc(C2C3=C(CCCC3=O)N(C)C3=C2C(=O)CCC3)cc(Cl)c1O", "inhibition": "18.7% (inactive)"}, {"compound": "COC(=O)CSC1=C(C#N)C(c2ccc(F)cc2)CC(=O)N1", "note": "(stereo unspecified)", "inhibition": "-0.52% (inactive)"}, {"compound": "CCOC(=O)c1c(NC(=O)CSc2nnc(-c3ccccc3)n2CC)sc(C(C)=O)c1C", "inhibition": "5.61% (inactive)"}, {"compound": "COC(=O)c1cc2c(ccn2-c2ccc(F)cc2)n1CC(=O)OC(C)C", "inhibition": "1.89% (inactive)"}, {"compound": "COc1ccc(/C=C2/SC(=O)N(CCC(=O)Nc3ccccc3)C2=O)cc1OC", "inhibition": "-3.04% (inactive)"}, {"compound": "Cc1cnc(NC(=O)c2sc3ccccc3c2Cl)s1", "inhibition": "5.85% (inactive)"}, {"compound": "O=C(Cn1cnc2ccccc21)N/N=C/c1ccccc1[N+](=O)[O-]", "inhibition": "-4.86% (inactive)"}, {"compound": "Cc1cc(C)n(-c2nc3c(c(=O)[nH]c(=O)n3C)n2Cc2cccc(Br)c2)n1", "inhibition": "6.71% (inactive)"}, {"compound": "c1cncc(Cc2cc3ccccc3[nH]2)c1", "inhibition": "4.4% (inactive)"}, {"compound": "COc1cccc(C(=O)Nn2c(C)nnc2-n2nc(C)cc2C)c1", "inhibition": "8.95% (inactive)"}, {"compound": "Cc1c(Cl)cccc1NC(=S)NCCc1ccccn1", "inhibition": "20.7% (inactive)"}, {"compound": "COC(=O)c1ccc(COc2ncnc3c(Cl)cc(Cl)cc23)o1", "inhibition": "1.47% (inactive)"}, {"compound": "CCCCc1nc(NCCN)c(C#N)c2c1CSC(C)(C)C2", "inhibition": "2.56% (inactive)"}, {"compound": "Cc1noc(NS(=O)(=O)c2ccc(NC(=O)c3ccc(N4C(=O)c5ccccc5C4=O)cc3)cc2)c1C", "inhibition": "-1.13% (inactive)"}, {"compound": "Nc1ncc(Br)cc1S(=O)(=O)NCCC(=O)Nc1cccc(Cl)c1", "inhibition": "0.42% (inactive)"}, {"compound": "COc1ccc2c(CC(=O)NCC3CCC(C(=O)O)CC3)cc(=O)oc2c1", "note": "(stereo unspecified)", "inhibition": "3.73% (inactive)"}, {"compound": "O=C(CCC(=O)Nc1ccccc1)N/N=C/C=C/c1ccccc1", "inhibition": "7.53% (inactive)"}, {"compound": "O=c1c2cc(Cl)ccc2nc(-c2ccccc2)n1O", "inhibition": "3.06% (inactive)"}, {"compound": "CC(Sc1ccc(Cl)cc1)C(=O)Nc1ccccc1C(=O)N1CCOCC1", "note": "(stereo unspecified)", "inhibition": "-3.03% (inactive)"}, {"compound": "Cc1ccc(C(C(=O)NC2CCCC2)N(Cc2cccs2)C(=O)c2csnn2)o1", "note": "(stereo unspecified)", "inhibition": "7.36% (inactive)"}, {"compound": "Oc1ccc2ccccc2c1CNc1cnc2ccccc2c1", "inhibition": "24.4% (active)"}, {"compound": "COc1ccc2cc3cc(C(=O)NCC4COc5ccccc5O4)oc3nc2c1", "note": "(stereo unspecified)", "inhibition": "3.66% (inactive)"}, {"compound": "CCCn1c(-c2ccc[nH]c2=O)nc2ccccc21", "inhibition": "4.86% (inactive)"}, {"compound": "CCN(CC)CCSc1nc2ccc(OC)cc2[nH]1", "inhibition": "1.77% (inactive)"}, {"compound": "CC(C)C(=O)N(c1ccc2oc(=O)sc2c1)S(=O)(=O)c1cccs1", "inhibition": "6.95% (inactive)"}, {"compound": "Cc1nc2ccc(Cl)cc2c(-c2ccccc2Cl)c1CC(=O)O", "inhibition": "-0.5% (inactive)"}, {"compound": "Cc1ccc(C)c(N(C)C(=O)c2cc3c(=O)[nH]c4ccc(C)cc4c3s2)c1", "inhibition": "-2.28% (inactive)"}, {"compound": "Cc1ccc(NC(=O)C2=C(O)c3sccc3N(C)S2(=O)=O)cc1", "inhibition": "8.43% (inactive)"}, {"compound": "O=c1c2[nH]c3ccccc3c2ncn1CCN1CCCCC1", "inhibition": "8.11% (inactive)"}, {"compound": "Clc1ccc(/C=N/Nc2nnc(Cl)c3ccccc23)cc1", "inhibition": "14.4% (inactive)"}, {"compound": "COc1ccc(N2CCN(C(=O)CN3C(=O)C4CC=CCC4C3=O)CC2)cc1", "note": "(stereo unspecified)", "inhibition": "-0.46% (inactive)"}, {"compound": "COC(=O)c1ccc(N(C(=O)CNC(=O)c2ccco2)C(C(=O)NC2CCCC2)c2ccco2)cc1", "note": "(stereo unspecified)", "inhibition": "-1.68% (inactive)"}, {"compound": "CCCC(=O)Nc1c(-c2cccs2)c(=O)c2ccccc2n1CC", "inhibition": "3.31% (inactive)"}]}]}
